# From PMC7862700, “An all-to-all approach to the identification of sequence-specific readers for epigenetic DNA modifications on cytosine”
# Experiments:
# Experiment in all cases: DAPPL (digital affinity profiling via proximity ligation, sequencing); 10 mM Tris-HCl pH 7.5, 50 mM NaCl, 1 mM DTT, 4% glycerol, room temperature, 30 min; GST-TFs on glutathione beads, 16-mer random dsDNA library, 0.1% formaldehyde crosslink after washing; high values mean tight binding
# FLI1 = target: T1, FLI1 (Homo sapiens, UniProt Q01543 1-452); conditions: protein: recombinant; tags: N-terminal GST; dsDNA, one strand shown
# T1 sequence: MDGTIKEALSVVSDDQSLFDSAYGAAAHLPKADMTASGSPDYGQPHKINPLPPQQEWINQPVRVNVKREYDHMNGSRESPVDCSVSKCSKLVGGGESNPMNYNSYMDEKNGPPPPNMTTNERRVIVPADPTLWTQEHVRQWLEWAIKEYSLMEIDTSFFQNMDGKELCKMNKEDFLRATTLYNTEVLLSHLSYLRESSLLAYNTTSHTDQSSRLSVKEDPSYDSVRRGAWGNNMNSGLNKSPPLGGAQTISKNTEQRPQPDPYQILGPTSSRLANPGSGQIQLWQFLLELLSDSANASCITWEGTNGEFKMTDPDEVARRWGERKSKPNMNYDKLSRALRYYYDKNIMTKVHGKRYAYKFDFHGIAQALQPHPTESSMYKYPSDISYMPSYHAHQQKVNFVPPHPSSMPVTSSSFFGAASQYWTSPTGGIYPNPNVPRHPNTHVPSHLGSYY
# Method in brief: (§1)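 Binding signal is defined as a hexamer's read frequency for one factor over its frequency for the tag-only sample. To obtain reads, GST-fused human transcription factors were expressed in yeast, captured on glutathione beads, barcoded with DNA and pooled with that sample. Pools met 200 nmole of a 16-mer random double-stranded DNA library in Tris/NaCl/DTT/glycerol buffer for 30 min at room temperature before washing, 0.1% formaldehyde crosslinking, proximity ligation (BsaI/T4 ligase, 1 h, 37 °C), PCR and Illumina NextSeq500 sequencing.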
# ELK1 = target: T2, ELK1 (Homo sapiens, UniProt P19419 1-428); conditions: protein: recombinant; tags: N-terminal GST; dsDNA, one strand shown
# T2 sequence: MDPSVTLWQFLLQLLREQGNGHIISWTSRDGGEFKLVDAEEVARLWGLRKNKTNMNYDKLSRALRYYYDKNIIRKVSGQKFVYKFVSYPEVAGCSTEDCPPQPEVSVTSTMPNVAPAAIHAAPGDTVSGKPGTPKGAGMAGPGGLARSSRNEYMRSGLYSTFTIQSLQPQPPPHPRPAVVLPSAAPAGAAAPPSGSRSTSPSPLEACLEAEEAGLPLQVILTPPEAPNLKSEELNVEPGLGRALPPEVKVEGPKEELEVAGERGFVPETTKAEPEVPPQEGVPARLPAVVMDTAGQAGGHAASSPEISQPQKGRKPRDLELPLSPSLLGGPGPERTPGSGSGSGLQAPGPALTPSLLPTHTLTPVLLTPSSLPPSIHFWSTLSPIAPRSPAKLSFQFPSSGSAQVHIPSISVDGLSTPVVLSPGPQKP
# Method in brief: as §1
# GABPA = target: T3, GABPA (Homo sapiens, UniProt Q06546 1-454); conditions: protein: recombinant; tags: N-terminal GST; dsDNA, one strand shown
# T3 sequence: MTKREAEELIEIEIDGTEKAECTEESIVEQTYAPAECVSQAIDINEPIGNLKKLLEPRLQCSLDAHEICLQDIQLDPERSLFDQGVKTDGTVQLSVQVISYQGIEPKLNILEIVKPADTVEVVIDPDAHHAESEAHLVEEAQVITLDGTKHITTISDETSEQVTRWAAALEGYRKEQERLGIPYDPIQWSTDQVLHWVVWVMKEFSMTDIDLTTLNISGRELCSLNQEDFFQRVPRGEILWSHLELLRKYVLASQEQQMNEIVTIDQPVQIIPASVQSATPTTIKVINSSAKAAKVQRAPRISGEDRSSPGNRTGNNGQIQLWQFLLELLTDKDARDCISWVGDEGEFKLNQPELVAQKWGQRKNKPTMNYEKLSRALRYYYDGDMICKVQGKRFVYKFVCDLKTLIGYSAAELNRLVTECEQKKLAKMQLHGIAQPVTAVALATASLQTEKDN
# Method in brief: as §1
# ERG = target: T4, ERG (Homo sapiens, UniProt P11308 1-479); conditions: protein: recombinant; tags: N-terminal GST; dsDNA, one strand shown
# T4 sequence: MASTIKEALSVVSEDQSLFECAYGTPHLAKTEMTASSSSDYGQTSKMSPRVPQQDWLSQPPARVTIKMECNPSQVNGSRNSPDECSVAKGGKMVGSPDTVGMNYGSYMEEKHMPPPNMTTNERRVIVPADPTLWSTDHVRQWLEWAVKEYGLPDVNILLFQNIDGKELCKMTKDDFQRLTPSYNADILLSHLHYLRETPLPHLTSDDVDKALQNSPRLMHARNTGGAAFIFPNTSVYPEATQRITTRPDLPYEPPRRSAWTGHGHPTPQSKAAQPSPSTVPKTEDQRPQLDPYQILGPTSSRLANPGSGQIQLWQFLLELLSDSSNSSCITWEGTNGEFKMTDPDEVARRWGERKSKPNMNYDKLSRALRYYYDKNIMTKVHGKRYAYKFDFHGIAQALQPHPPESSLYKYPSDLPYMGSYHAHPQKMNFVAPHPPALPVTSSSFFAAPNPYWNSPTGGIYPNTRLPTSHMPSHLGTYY
# Method in brief: as §1
# ELF1 = ELF1 (Homo sapiens, UniProt P32519 1-619); conditions: protein: recombinant; tags: N-terminal GST; dsDNA, one strand shown
# Method in brief: as §1
# EHF = target: T5, EHF (Homo sapiens, UniProt Q9NZC4 1-300); conditions: protein: recombinant; tags: N-terminal GST; dsDNA, one strand shown
# T5 sequence: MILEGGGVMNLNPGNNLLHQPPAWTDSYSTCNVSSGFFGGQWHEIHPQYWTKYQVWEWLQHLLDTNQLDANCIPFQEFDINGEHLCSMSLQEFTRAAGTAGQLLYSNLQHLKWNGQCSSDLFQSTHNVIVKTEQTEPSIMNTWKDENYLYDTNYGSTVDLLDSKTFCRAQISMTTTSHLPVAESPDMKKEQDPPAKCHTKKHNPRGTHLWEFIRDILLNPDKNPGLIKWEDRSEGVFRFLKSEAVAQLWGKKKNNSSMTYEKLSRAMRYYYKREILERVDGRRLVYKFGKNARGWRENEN
# Method in brief: as §1
# SPI1 = SPI1 (Homo sapiens, UniProt P17947 1-270); conditions: protein: recombinant; tags: N-terminal GST; dsDNA, one strand shown
# Method in brief: as §1
# SPIB = SPIB (Homo sapiens, UniProt Q01892 1-262); conditions: protein: recombinant; tags: N-terminal GST; dsDNA, one strand shown
# Method in brief: as §1
# ELK3 = target: T6, ELK3 (Homo sapiens, UniProt P41970 1-407); conditions: protein: recombinant; tags: N-terminal GST; dsDNA, one strand shown
# T6 sequence: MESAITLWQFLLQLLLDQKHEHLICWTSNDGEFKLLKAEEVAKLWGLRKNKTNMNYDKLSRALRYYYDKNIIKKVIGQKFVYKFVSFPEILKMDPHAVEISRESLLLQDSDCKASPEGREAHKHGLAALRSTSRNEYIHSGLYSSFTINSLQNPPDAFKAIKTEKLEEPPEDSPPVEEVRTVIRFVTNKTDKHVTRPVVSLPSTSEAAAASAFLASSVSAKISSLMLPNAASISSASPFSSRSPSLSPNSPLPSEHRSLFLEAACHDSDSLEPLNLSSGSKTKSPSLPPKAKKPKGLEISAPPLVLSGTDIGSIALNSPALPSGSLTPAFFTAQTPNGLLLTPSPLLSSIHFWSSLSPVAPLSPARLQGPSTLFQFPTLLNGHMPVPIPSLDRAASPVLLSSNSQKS
# Method in brief: as §1
# FEV = target: T7, FEV (Homo sapiens, UniProt Q99581 1-238); conditions: protein: recombinant; tags: N-terminal GST; dsDNA, one strand shown
# T7 sequence: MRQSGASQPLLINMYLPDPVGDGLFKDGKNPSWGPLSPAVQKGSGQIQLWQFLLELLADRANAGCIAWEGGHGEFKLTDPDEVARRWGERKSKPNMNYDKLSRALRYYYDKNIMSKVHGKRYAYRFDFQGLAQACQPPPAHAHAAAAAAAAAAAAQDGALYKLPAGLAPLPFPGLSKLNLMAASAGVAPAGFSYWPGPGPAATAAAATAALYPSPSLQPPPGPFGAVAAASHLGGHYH
# Method in brief: as §1
# ETV5 = ETV5 (Homo sapiens, UniProt P41161 1-510); conditions: protein: recombinant; tags: N-terminal GST; dsDNA, one strand shown
# Method in brief: as §1
# HSF1 = HSF1 (Homo sapiens, UniProt Q00613 1-529); conditions: protein: recombinant; tags: N-terminal GST; chain copies: 3; dsDNA, one strand shown
# Method in brief: as §1
# SPIC = target: T8, SPIC (Homo sapiens, UniProt Q8N5J4 1-248); conditions: protein: recombinant; tags: N-terminal GST; dsDNA, one strand shown
# T8 sequence: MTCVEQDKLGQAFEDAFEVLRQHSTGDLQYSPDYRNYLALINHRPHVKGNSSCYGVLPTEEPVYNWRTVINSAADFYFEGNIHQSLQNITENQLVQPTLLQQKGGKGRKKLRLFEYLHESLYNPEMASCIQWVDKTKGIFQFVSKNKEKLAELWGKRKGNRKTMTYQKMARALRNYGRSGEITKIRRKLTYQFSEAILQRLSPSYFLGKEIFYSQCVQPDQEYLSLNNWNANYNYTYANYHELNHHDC
# Method in brief: as §1
# ELF4 = ELF4 (Homo sapiens, UniProt Q99607 1-663); conditions: protein: recombinant; tags: N-terminal GST; dsDNA, one strand shown
# Method in brief: as §1
# ELK4 = target: T9, ELK4 (Homo sapiens, UniProt P28324-2 1-405); conditions: protein: recombinant; tags: N-terminal GST; dsDNA, one strand shown
# T9 sequence: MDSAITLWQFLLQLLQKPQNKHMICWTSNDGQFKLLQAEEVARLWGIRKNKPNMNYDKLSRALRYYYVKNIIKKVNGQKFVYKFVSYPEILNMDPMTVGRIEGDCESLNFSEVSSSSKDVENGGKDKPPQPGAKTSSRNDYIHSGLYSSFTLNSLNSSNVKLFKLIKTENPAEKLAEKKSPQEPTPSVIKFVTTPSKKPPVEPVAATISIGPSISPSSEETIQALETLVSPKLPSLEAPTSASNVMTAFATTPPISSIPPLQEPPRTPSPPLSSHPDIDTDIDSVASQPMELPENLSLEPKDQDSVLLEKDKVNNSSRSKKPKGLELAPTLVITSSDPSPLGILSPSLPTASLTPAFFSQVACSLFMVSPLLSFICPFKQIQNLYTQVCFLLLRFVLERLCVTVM
# Method in brief: as §1
# ETV2 = target: T10, ETV2 (Homo sapiens, UniProt O00321 1-342); conditions: protein: recombinant; tags: N-terminal GST; dsDNA, one strand shown
# T10 sequence: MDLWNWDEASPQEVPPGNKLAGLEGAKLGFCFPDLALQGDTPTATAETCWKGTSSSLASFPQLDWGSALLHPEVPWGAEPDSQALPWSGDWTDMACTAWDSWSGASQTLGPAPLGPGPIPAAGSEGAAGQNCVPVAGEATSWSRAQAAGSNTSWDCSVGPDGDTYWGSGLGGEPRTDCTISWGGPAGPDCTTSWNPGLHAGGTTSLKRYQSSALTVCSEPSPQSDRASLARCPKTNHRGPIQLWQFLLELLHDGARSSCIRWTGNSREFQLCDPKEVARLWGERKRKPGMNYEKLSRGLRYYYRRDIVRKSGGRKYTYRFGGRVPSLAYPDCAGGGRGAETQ
# Method in brief: as §1
# ELF3 = target: T11, ELF3 (Homo sapiens, UniProt P78545 1-371); conditions: protein: recombinant; tags: N-terminal GST; dsDNA, one strand shown
# T11 sequence: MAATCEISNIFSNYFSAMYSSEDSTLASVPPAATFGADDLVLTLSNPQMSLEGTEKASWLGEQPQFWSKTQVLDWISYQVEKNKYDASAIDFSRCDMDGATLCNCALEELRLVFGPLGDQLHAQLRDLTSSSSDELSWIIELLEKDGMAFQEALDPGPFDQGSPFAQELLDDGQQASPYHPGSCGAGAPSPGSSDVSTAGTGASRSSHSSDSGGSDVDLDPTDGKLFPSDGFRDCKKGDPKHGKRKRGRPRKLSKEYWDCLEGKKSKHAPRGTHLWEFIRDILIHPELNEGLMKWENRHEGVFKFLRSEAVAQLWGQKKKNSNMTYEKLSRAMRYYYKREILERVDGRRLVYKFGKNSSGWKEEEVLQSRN
# Method in brief: as §1
# CRX = CRX (Homo sapiens, UniProt O43186 1-299); conditions: protein: recombinant; tags: N-terminal GST; dsDNA, one strand shown
# Method in brief: as §1
# ETV1 = ETV1 (Homo sapiens, UniProt P50549 1-477); conditions: protein: recombinant; tags: N-terminal GST; dsDNA, one strand shown
# Method in brief: as §1
# HSF1, sequence (Q00613 whole entry): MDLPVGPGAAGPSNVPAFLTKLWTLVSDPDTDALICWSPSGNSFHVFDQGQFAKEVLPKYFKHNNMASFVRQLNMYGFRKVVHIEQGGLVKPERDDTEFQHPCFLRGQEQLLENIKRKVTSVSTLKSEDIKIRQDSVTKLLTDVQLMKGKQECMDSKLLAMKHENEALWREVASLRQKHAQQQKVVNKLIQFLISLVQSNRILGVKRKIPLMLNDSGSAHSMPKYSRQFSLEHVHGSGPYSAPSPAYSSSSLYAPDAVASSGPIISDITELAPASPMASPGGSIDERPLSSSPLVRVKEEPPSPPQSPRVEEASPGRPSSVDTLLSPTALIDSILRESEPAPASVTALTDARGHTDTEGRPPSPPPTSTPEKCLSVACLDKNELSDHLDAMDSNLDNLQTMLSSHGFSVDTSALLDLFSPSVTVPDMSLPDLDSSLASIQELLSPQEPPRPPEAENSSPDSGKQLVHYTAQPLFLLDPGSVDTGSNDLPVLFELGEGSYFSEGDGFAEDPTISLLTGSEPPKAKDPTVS
# ELF4, sequence (Q99607 whole entry): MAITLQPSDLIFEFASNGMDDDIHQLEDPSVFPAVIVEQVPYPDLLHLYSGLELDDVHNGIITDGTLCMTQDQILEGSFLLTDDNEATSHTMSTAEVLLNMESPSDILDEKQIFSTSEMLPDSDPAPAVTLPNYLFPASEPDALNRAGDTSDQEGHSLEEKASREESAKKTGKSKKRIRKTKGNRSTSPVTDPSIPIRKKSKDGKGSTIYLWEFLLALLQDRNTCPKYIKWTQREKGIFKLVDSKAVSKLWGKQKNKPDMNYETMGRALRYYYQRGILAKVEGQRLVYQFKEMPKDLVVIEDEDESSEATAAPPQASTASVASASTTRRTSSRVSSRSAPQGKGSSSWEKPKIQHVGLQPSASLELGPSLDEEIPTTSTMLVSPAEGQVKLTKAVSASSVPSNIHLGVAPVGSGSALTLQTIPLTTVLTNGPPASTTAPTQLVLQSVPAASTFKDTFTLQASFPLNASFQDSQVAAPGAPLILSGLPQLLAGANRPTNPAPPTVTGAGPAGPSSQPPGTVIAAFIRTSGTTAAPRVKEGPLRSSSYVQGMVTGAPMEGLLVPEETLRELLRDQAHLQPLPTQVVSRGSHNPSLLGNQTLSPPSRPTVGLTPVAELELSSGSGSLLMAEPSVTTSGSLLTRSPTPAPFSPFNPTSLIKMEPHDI
# ELF1, sequence (P32519 whole entry): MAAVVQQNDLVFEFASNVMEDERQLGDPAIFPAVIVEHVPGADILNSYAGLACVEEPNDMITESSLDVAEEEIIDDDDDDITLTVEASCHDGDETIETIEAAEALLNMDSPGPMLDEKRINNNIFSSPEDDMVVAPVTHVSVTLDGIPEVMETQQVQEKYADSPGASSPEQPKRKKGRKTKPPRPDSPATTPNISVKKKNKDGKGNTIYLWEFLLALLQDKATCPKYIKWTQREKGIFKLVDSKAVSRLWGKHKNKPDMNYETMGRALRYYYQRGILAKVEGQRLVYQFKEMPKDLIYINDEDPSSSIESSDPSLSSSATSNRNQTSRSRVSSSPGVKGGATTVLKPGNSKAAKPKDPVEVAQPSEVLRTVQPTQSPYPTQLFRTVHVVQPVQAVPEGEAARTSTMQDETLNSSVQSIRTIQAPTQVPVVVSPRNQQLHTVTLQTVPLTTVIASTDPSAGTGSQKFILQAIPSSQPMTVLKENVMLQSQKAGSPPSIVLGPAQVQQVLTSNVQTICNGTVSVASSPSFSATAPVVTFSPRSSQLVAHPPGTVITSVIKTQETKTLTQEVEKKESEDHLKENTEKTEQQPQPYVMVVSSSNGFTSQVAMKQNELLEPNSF
# ETV5, sequence (P41161 whole entry): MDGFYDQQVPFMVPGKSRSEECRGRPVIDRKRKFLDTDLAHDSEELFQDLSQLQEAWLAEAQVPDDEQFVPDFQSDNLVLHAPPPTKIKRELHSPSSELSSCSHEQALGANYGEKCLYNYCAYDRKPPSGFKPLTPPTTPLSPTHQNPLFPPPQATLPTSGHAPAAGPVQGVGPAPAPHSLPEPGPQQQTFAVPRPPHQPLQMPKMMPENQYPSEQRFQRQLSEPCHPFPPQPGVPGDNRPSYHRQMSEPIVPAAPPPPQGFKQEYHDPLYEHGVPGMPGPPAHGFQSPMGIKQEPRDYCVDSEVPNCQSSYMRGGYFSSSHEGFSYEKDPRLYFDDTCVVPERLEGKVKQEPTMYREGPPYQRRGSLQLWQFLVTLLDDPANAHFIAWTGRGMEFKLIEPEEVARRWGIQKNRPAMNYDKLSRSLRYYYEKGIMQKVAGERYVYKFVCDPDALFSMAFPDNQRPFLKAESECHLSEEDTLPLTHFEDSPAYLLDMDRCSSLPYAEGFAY
# ETV1, sequence (P50549 whole entry): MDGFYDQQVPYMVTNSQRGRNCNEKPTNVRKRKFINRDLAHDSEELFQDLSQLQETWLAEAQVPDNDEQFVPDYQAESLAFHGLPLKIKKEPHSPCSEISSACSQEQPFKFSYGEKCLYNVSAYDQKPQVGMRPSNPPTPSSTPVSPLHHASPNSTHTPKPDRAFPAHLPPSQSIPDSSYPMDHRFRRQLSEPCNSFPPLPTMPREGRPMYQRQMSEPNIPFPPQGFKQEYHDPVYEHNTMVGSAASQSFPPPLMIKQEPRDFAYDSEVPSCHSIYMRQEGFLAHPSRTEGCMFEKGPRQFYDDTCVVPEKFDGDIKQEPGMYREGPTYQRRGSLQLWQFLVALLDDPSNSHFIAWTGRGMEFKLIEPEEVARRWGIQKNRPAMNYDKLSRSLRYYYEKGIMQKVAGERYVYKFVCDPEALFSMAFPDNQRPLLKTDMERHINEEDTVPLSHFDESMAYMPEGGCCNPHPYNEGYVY
# CRX, sequence (O43186 whole entry): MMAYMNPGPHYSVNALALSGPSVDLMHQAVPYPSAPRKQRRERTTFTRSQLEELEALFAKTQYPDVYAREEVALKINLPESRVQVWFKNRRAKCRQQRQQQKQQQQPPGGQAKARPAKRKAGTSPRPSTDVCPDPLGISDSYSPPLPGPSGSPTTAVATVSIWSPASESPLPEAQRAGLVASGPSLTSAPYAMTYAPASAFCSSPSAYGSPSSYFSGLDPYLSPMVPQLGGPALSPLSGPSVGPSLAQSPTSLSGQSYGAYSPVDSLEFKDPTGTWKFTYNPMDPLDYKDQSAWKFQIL
# SPIB, sequence (Q01892 whole entry): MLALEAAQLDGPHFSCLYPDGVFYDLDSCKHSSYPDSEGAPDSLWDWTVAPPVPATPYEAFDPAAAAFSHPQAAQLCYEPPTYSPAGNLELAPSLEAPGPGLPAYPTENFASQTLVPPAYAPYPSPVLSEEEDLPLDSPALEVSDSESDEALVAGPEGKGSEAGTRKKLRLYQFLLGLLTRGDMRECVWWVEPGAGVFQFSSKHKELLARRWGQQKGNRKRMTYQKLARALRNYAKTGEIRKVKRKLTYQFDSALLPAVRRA
sequence,measurement,setting,value
ATCCAT,binding signal,FLI1,"1.22 fold enrichment (6-mer frequency, TF over GST control)"
same,binding signal,ELK1,"1.17 fold enrichment (6-mer frequency, TF over GST control)"
same,binding signal,GABPA,"1.16 fold enrichment (6-mer frequency, TF over GST control)"
same,binding signal,ERG,"1.11 fold enrichment (6-mer frequency, TF over GST control)"
same,binding signal,ELF1,"1.14 fold enrichment (6-mer frequency, TF over GST control)"
same,binding signal,EHF,"1.14 fold enrichment (6-mer frequency, TF over GST control)"
same,binding signal,SPI1,"1.07 fold enrichment (6-mer frequency, TF over GST control)"
same,binding signal,SPIB,"1.18 fold enrichment (6-mer frequency, TF over GST control)"
same,binding signal,ELK3,"1.2 fold enrichment (6-mer frequency, TF over GST control)"
same,binding signal,FEV,"1.24 fold enrichment (6-mer frequency, TF over GST control)"
same,binding signal,ETV5,"1.17 fold enrichment (6-mer frequency, TF over GST control)"
same,binding signal,HSF1,"1.23 fold enrichment (6-mer frequency, TF over GST control)"
same,binding signal,SPIC,"1.16 fold enrichment (6-mer frequency, TF over GST control)"
same,binding signal,ELF4,"1.13 fold enrichment (6-mer frequency, TF over GST control)"
same,binding signal,ELK4,"1.14 fold enrichment (6-mer frequency, TF over GST control)"
same,binding signal,ETV2,"1.19 fold enrichment (6-mer frequency, TF over GST control)"
same,binding signal,ELF3,"1.32 fold enrichment (6-mer frequency, TF over GST control)"
same,binding signal,CRX,"1.55 fold enrichment (6-mer frequency, TF over GST control)"
same,binding signal,ETV1,"1.14 fold enrichment (6-mer frequency, TF over GST control)"
